# Experimental data from PubChem BioAssay (NCI).
# Compounds without any hit were thinned out: in the full panel of roughly 79,000, 15% have a hit. A number with no mark means an inactive call. The source made the active and inactive calls. Rule as the data show it: active = growth inhibition above about 70%; inactive = the rest.
# Tests used:
# [1] = NCI Yeast Anticancer Drug Screen. Data for the rad52 strain (AID 147);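 also: 0% = growth of vehicle-treated control cultures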; details: S. cerevisiae rad52 mutant growth inhibition, hits give high values
# Summary of the method: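 DNA repair-defective yeast; compound exposure; growth scored against vehicle controls.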
# [2] = NCI Yeast Anticancer Drug Screen. Data for the rad50EPP+ strain (AID 151);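 also: 0% = growth of vehicle-treated control cultures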; details: S. cerevisiae rad50 mutant strain, hits give high values
# Summary of the method: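 rad50EPP+ yeast treated with test compounds. Readout: growth vs vehicle control.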
# [3] = NCI Yeast Anticancer Drug Screen. Data for the mgt1 strain (AID 153); details: S. cerevisiae mgt1 mutant growth inhibition, hits give high values
# Summary of the method: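 Growth inhibition relative to vehicle controls was scored for the mgt1 yeast strain after compound exposure.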
# [4] = NCI Yeast Anticancer Drug Screen. Data for the rad50 strain (AID 155);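 also: 0% = growth of vehicle-only cultures of the same strain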; details: S. cerevisiae rad50 strain growth inhibition, hits give high values
# Summary of the method: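 Genetically altered yeast (DNA repair pathway); compound treatment; growth inhibition vs vehicle ctrl.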
# [5] = NCI Yeast Anticancer Drug Screen. Data for the mec2-1 strain (AID 157); details: S. cerevisiae mec2-1 strain, hits give high values
# Summary of the method: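 Growth inhibition is read against vehicle-treated controls after compound exposure of the mec2-1 yeast strain, which is defective in DNA damage repair or cell cycle control.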
# [6] = NCI Yeast Anticancer Drug Screen. Data for the rad14 strain (AID 159);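 also: 0% = growth of vehicle-treated control cultures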; details: S. cerevisiae rad14 strain growth inhibition, hits give high values
# Summary of the method: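 Test compounds were applied to a repair-deficient yeast strain. Its growth was then compared with that of cultures given vehicle alone, and inhibition was expressed relative to those controls.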
# [7] = NCI Yeast Anticancer Drug Screen. Data for the sgs1 mgt1 strain (AID 161);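 also: 0% = growth of cultures given vehicle only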; details: S. cerevisiae sgs1 mgt1 strain, hits give high values
# Summary of the method: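 Yeast cells carrying a defined DNA-repair defect were exposed to test compounds. Growth inhibition was measured relative to vehicle-treated controls.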
# [8] = NCI Yeast Anticancer Drug Screen. Data for the CLN2oe strain (AID 163);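 also: 0% = growth of vehicle-only control cultures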; details: S. cerevisiae CLN2oe strain, hits give high values
# Summary of the method: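 Compound-treated yeast; growth vs vehicle ctrl = % inhibition. Genetically altered strain (cell-cycle control).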
# [9] = NCI Yeast Anticancer Drug Screen. Data for the cln2 rad14 strain (AID 165);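 also: 0% = growth equal to vehicle treated cultures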; details: S. cerevisiae cln2 rad14 strain, hits give high values
# Summary of the method: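 Growth inhibition, relative to vehicle-treated controls, is the read-out. The test organism is a yeast strain with defined genetic alterations, cln2 rad14.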
# [10] = NCI Yeast Anticancer Drug Screen. Data for the bub3 strain (AID 167); details: S. cerevisiae bub3 mutant strain, hits give high values
# Summary of the method: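 Yeast carrying a defined mutation is treated with each compound, and growth is compared with that of vehicle-exposed cells to give inhibition.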
# [11] = NCI Yeast Anticancer Drug Screen. Data for the wt2 strain (AID 169);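 also: 0% = growth of vehicle-treated yeast cultures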; details: S. cerevisiae wt2 strain growth inhibition, hits give high values
# Summary of the method: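 Compound exposure of yeast; growth compared with vehicle controls; inhibition reported.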
# [12] = NCI Yeast Anticancer Drug Screen. Data for the sgs1 strain (AID 173);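 also: 0% = growth of vehicle-only control cultures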; details: S. cerevisiae sgs1 mutant, hits give high values
# Summary of the method: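 Compounds applied to genetically altered yeast; growth compared with vehicle-treated cultures to give % inhibition.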
# [13] = NCI Yeast Anticancer Drug Screen. Data for the mlh1 rad18 strain (AID 175); details: S. cerevisiae mlh1 rad18 strain growth inhibition, hits give high values
# Summary of the method: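 Cells of a genetically altered yeast strain, deficient in DNA damage repair, were treated with compound. Their growth was then compared with that of vehicle-treated cultures to give inhibition.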
# [14] = NCI Yeast Anticancer Drug Screen. Data for the rad18 strain (AID 177); details: S. cerevisiae rad18 mutant growth inhibition, hits give high values
# Summary of the method: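 Compounds are applied to a repair-deficient yeast strain, and growth is compared with that of vehicle-treated cultures to give percent inhibition.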
# [15] = NCI Yeast Anticancer Drug Screen. Data for the mlh1 strain (AID 171);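 also: 0% = growth of vehicle-treated control cultures of the same strain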; details: S. cerevisiae mlh1 strain growth inhibition, hits give high values
# Summary of the method: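 Compounds are applied to a genetically altered yeast strain, and its growth is compared with that of vehicle-treated cultures to give percent inhibition.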
# [16] = at 5.0 µM (retest, dose inferred, filed as 0.5)
# [17] = at 50.0 µM (retest, dose inferred, filed as 5.0)
structure (smiles),measurement,setting,value
CNC(=O)OCc1c(COC(=O)NC)c(-c2ccc(Cl)c(Cl)c2)n2c1CCC2,growth inhibition,[1]; at 1.2 µM,-21%
same,growth inhibition,[1]; at 3.7 µM,-27%
same,growth inhibition,[1]; at 11.0 µM,-14%
same,growth inhibition,[1]; at 33.0 µM,77% (active)
same,growth inhibition,[1]; at 100.0 µM,97% (active)
same,growth inhibition,[2]; at 1.2 µM,-19%
same,growth inhibition,[2]; at 3.7 µM,-21%
same,growth inhibition,[2]; at 11.0 µM,-31%
same,growth inhibition,[2]; at 33.0 µM,-28%
same,growth inhibition,[2]; at 100.0 µM,4%
same,growth inhibition,[3]; at 1.2 µM,-66%
same,growth inhibition,[3]; at 3.7 µM,-73%
same,growth inhibition,[3]; at 11.0 µM,-69%
same,growth inhibition,[3]; at 33.0 µM,95% (active)
same,growth inhibition,[3]; at 100.0 µM,98% (active)
same,growth inhibition,[4]; at 1.2 µM,-51%
same,growth inhibition,[4]; at 3.7 µM,-51%
same,growth inhibition,[4]; [16],17%
same,growth inhibition,[4]; at 11.0 µM,-37%
same,growth inhibition,[4]; at 33.0 µM,87% (active)
same,growth inhibition,[4]; [17],98% (active)
same,growth inhibition,[4]; at 50.0 µM,84.9% (active)
same,growth inhibition,[4]; at 100.0 µM,97% (active)
same,growth inhibition,[5]; at 1.2 µM,-74%
same,growth inhibition,[5]; at 3.7 µM,-47%
same,growth inhibition,[5]; [16],-5%
same,growth inhibition,[5]; at 11.0 µM,-32%
same,growth inhibition,[5]; at 33.0 µM,85% (active)
same,growth inhibition,[5]; [17],98% (active)
same,growth inhibition,[5]; at 50.0 µM,87.5% (active)
same,growth inhibition,[5]; at 100.0 µM,98% (active)
same,growth inhibition,[6]; at 1.2 µM,-34%
same,growth inhibition,[6]; at 3.7 µM,-36%
same,growth inhibition,[6]; at 11.0 µM,-31%
same,growth inhibition,[6]; at 33.0 µM,98% (active)
same,growth inhibition,[6]; at 100.0 µM,98% (active)
same,growth inhibition,[7]; [16],32%
same,growth inhibition,[7]; [17],99% (active)
same,growth inhibition,[7]; at 50.0 µM,78.5% (active)
same,growth inhibition,[8]; at 1.2 µM,-4%
same,growth inhibition,[8]; at 3.7 µM,-13%
same,growth inhibition,[8]; at 11.0 µM,-13%
same,growth inhibition,[8]; at 33.0 µM,65%
same,growth inhibition,[8]; at 100.0 µM,98% (active)
same,growth inhibition,[9]; [16],38%
same,growth inhibition,[9]; [17],99% (active)
same,growth inhibition,[9]; at 50.0 µM,86.9% (active)
same,growth inhibition,[10]; at 1.2 µM,-58%
same,growth inhibition,[10]; at 3.7 µM,-61%
same,growth inhibition,[10]; [16],52%
same,growth inhibition,[10]; at 11.0 µM,-35%
same,growth inhibition,[10]; at 33.0 µM,93% (active)
same,growth inhibition,[10]; [17],99% (active)
same,growth inhibition,[10]; at 50.0 µM,55.6%
same,growth inhibition,[10]; at 100.0 µM,97% (active)
same,growth inhibition,[11]; at 1.2 µM,-14%
same,growth inhibition,[11]; at 3.7 µM,-14%
same,growth inhibition,[11]; at 11.0 µM,-14%
same,growth inhibition,[11]; at 33.0 µM,62%
same,growth inhibition,[11]; at 100.0 µM,97% (active)
same,growth inhibition,[12]; at 1.2 µM,-11%
same,growth inhibition,[12]; at 3.7 µM,-20%
same,growth inhibition,[12]; at 11.0 µM,-29%
same,growth inhibition,[12]; at 33.0 µM,88% (active)
same,growth inhibition,[12]; at 100.0 µM,97% (active)
same,growth inhibition,[13]; [16],5%
same,growth inhibition,[13]; [17],97% (active)
same,growth inhibition,[13]; at 50.0 µM,91.2% (active)
same,growth inhibition,[14]; at 1.2 µM,-39%
same,growth inhibition,[14]; at 3.7 µM,-46%
same,growth inhibition,[14]; at 11.0 µM,-32%
same,growth inhibition,[14]; at 33.0 µM,94% (active)
same,growth inhibition,[14]; at 100.0 µM,97% (active)
COC(=O)c1ccc([N+](=O)[O-])c(O)c1,growth inhibition,[1]; at 1.2 µM,-5%
same,growth inhibition,[1]; at 3.7 µM,-3%
same,growth inhibition,[1]; at 11.0 µM,17%
same,growth inhibition,[1]; at 33.0 µM,49%
same,growth inhibition,[1]; at 100.0 µM,98% (active)
same,growth inhibition,[2]; at 1.2 µM,-3%
same,growth inhibition,[2]; at 3.7 µM,-25%
same,growth inhibition,[2]; at 11.0 µM,3%
same,growth inhibition,[2]; at 33.0 µM,76% (active)
same,growth inhibition,[2]; at 100.0 µM,99% (active)
same,growth inhibition,[3]; at 1.2 µM,-15%
same,growth inhibition,[3]; at 3.7 µM,-13%
same,growth inhibition,[3]; at 11.0 µM,-4%
same,growth inhibition,[3]; at 33.0 µM,44%
same,growth inhibition,[3]; at 100.0 µM,98% (active)
same,growth inhibition,[4]; at 1.2 µM,-5%
same,growth inhibition,[4]; at 3.7 µM,-28%
same,growth inhibition,[4]; [16],2%
same,growth inhibition,[4]; at 11.0 µM,-17%
same,growth inhibition,[4]; at 33.0 µM,37%
same,growth inhibition,[4]; [17],65%
same,growth inhibition,[4]; at 50.0 µM,77.5% (active)
same,growth inhibition,[4]; at 100.0 µM,97% (active)
same,growth inhibition,[5]; at 1.2 µM,-26%
same,growth inhibition,[5]; at 3.7 µM,-23%
same,growth inhibition,[5]; [16],-7%
same,growth inhibition,[5]; at 11.0 µM,-4%
same,growth inhibition,[5]; at 33.0 µM,35%
same,growth inhibition,[5]; [17],75% (active)
same,growth inhibition,[5]; at 50.0 µM,85% (active)
same,growth inhibition,[5]; at 100.0 µM,99% (active)
same,growth inhibition,[6]; at 1.2 µM,-16%
same,growth inhibition,[6]; at 3.7 µM,-13%
same,growth inhibition,[6]; at 11.0 µM,-7%
same,growth inhibition,[6]; at 33.0 µM,27%
same,growth inhibition,[6]; at 100.0 µM,98% (active)
same,growth inhibition,[7]; [16],5%
same,growth inhibition,[7]; [17],4%
same,growth inhibition,[7]; at 50.0 µM,89.7% (active)
same,growth inhibition,[8]; at 1.2 µM,-6%
same,growth inhibition,[8]; at 3.7 µM,1%
same,growth inhibition,[8]; at 11.0 µM,1%
same,growth inhibition,[8]; at 33.0 µM,35%
same,growth inhibition,[8]; at 100.0 µM,98% (active)
same,growth inhibition,[9]; [16],-2%
same,growth inhibition,[9]; [17],65%
same,growth inhibition,[9]; at 50.0 µM,58.3%
same,growth inhibition,[10]; at 1.2 µM,-22%
same,growth inhibition,[10]; at 3.7 µM,-31%
same,growth inhibition,[10]; [16],-7%
same,growth inhibition,[10]; at 11.0 µM,-20%
same,growth inhibition,[10]; at 33.0 µM,6%
same,growth inhibition,[10]; [17],56%
same,growth inhibition,[10]; at 50.0 µM,78.9% (active)
same,growth inhibition,[10]; at 100.0 µM,99% (active)
same,growth inhibition,[11]; at 1.2 µM,3%
same,growth inhibition,[11]; at 3.7 µM,7%
same,growth inhibition,[11]; at 11.0 µM,4%
same,growth inhibition,[11]; at 33.0 µM,63%
same,growth inhibition,[11]; at 100.0 µM,99% (active)
same,growth inhibition,[15]; at 1.2 µM,-4%
same,growth inhibition,[15]; at 3.7 µM,-1%
same,growth inhibition,[15]; at 11.0 µM,7%
same,growth inhibition,[15]; at 33.0 µM,67%
same,growth inhibition,[15]; at 100.0 µM,99% (active)
same,growth inhibition,[12]; at 1.2 µM,22%
same,growth inhibition,[12]; at 3.7 µM,32%
same,growth inhibition,[12]; at 11.0 µM,21%
same,growth inhibition,[12]; at 33.0 µM,81% (active)
same,growth inhibition,[12]; at 100.0 µM,98% (active)
same,growth inhibition,[13]; [16],-28%
same,growth inhibition,[13]; [17],88% (active)
same,growth inhibition,[13]; at 50.0 µM,72.9% (active)
same,growth inhibition,[14]; at 1.2 µM,-9%
same,growth inhibition,[14]; at 3.7 µM,-2%
same,growth inhibition,[14]; at 11.0 µM,8%
same,growth inhibition,[14]; at 33.0 µM,52%
same,growth inhibition,[14]; at 100.0 µM,98% (active)
